Shown are actives, neighbours in structure and some others; about 3.7% of the full set was active somewhere.
BoNT A protease: BoNT/A light chain protease inhibitors, primary screen, biochemical, flow cytometry, MLPCN library; 360,000 tested, 0.17% active; Botulinum neurotoxin type A light chain protease (Clostridium botulinum A str. ATCC 3502); inhibition, % at 10 µM; multiplex microsphere protease substrate cleavage; note: plate controls were buffer without enzyme for full effect and enzyme alone for no effect
MazF activator: activators of E. coli MazEF toxin-antitoxin RNase, primary screen, biochemical, fluorescence, uHTS; Endoribonuclease toxin MazF (Escherichia coli (strain K12)), P0AE70; FAM/BHQ RNA-DNA oligo cleavage fluorescence, 5 h; activation, % at 20 µM; 350,000 tested, 0.32% active; in the data active = activation above about 50%
BoNT F protease: BoNT/F light chain protease inhibitors, primary screen, biochemical, flow cytometry, MLPCN library | Botulinum neurotoxin type F light chain protease (Clostridium botulinum) | Multiplex microsphere protease cleavage assay | inhibition, % at 10 µM | 360,000 tested, 0.22% active | AID 588497, 2011; in the data active = inhibition above about 35%, passing the limit was not always enough; inconclusive = no clear call, values can overlap the other calls; note: plate controls were buffer without enzyme for full effect and enzyme alone for no effect
Autofluor counter: counter-screen for toxin protease inhibitors: compound fluorescence. compound autofluorescence counterscreen, microsphere flow cytometry; active compounds read high. fluorescence intensity (test concentration not listed). 360,000 tested, 3.1% active. AID 624483; in the data active = fluorescence intensity above about 16000; inconclusive = no clear call, values can overlap the other calls
Anthrax LF prot: Bacillus anthracis LF protease inhibitors, primary screen, biochemical, multiplex microsphere, MLPCN library; Lethal factor (Bacillus anthracis), P15917; multiplex microsphere protease cleavage assay; inhibition, % at 10 µM; 360,000 tested, 0.12% active; note: plate controls were buffer without enzyme for full effect and enzyme alone for no effect
Target sequence (P15917 whole entry, looked up): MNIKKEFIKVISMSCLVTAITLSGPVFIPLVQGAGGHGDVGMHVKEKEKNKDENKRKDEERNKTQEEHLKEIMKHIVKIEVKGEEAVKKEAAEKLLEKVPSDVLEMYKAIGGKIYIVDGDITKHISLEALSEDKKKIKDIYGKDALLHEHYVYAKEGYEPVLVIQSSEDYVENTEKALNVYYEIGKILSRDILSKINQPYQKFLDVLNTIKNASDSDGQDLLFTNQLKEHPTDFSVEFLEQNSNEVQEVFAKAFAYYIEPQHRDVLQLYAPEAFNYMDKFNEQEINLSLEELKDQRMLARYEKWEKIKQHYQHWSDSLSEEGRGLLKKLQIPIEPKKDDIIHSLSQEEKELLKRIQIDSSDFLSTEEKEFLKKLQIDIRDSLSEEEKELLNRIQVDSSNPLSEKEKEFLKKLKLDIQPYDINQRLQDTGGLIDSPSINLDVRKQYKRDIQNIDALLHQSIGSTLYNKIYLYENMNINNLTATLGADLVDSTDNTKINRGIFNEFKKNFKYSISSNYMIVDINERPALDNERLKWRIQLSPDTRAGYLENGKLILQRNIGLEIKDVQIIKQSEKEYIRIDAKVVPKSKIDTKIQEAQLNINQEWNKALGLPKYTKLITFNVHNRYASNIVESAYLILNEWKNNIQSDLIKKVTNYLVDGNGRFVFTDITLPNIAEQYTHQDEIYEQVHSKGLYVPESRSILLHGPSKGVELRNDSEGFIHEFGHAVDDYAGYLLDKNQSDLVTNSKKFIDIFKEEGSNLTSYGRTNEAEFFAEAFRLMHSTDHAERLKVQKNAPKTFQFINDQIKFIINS
BoNT-A LC CP1: BoNT/A light chain protease inhibitors, confirmation, biochemical, flow cytometry, cherry pick 1. shares compounds with BoNT F protease. multiplex microsphere protease assay. inhibition, % at 10 µM. 720 tested, 3% active. AID 602139, 2011; in the data active = inhibition above about 32%
BoNT-F LC CP1: BoNT/F light chain protease inhibitors, confirmation, biochemical, flow cytometry, cherry pick 1. shares compounds with BoNT F protease. multiplex microsphere protease cleavage assay. inhibition, % at 10 µM. 720 tested, under 10 active. AID 602140, 2011; call rule not given here
Anthrax LF CP1: Bacillus anthracis LF protease inhibitors, confirmation, biochemical, multiplex microsphere, cherry pick 1; inhibition, % at 10 µM; multiplex microsphere protease cleavage assay; AID 602142, 2011; 720 tested, under 10 active; shares compounds with BoNT F protease; call rule not given here
Numbers without * were called inactive; ? = inconclusive; / = not tested or not shown. Cut-off read from the data, not from the text of the source, unless noted: active = inhibition above about 30%; inconclusive = no clear call, values can overlap the other calls; inactive = below that.

SMILES	BoNT A protease	MazF activator	BoNT F protease	Autofluor counter	Anthrax LF prot	BoNT-A LC CP1	BoNT-F LC CP1	Anthrax LF CP1
CCCNC(=O)C1(C)CCCN(Cc2ccc(C(=O)OCC)o2)C1 (centres undefined)	0.3	/	8.9	3820	-5.6	/	/	/
COc1cc(OC)cc(-c2ncc3ccccn23)c1	4.5	-1.8	-6.9	4252	6.2	1.6	-10.2	1.2
COC(=O)c1ccccc1NC(=O)CC(=O)Nc1ccccc1C(=O)OC	2.4	6.9	12.6	3791	8.6	/	/	/
CC(=O)Nc1ccc(NC(=O)CSc2nnc(N)n2-c2ccccc2)cc1	4.2	0.0	38.9*	3673	-4.8	-2.2	-4.7	-3.7
O=c1[nH]cnc2c1ncn2C1OC(CO)CC1F (centres undefined)	-0.2	/	-3.5	5960	-3.3	/	/	/
CCOC(=O)NCc1ccc2c(c1)cc(C)n2C	41.3*	-1.6	21.5	13397	41.8*	-0.1	-7.5	-1.2
O=C(c1cc([N+](=O)[O-])[nH]n1)N1CCSCC1	-3.0	-4.8	36.2*	3833	5.6	0.6	-2.5	2.0
CCc1ccc(-c2cc(C(F)(F)F)n3nc(C(=O)Nc4cnn(Cc5ccccc5C)c4)cc3n2)s1	4.4	-9.2	10.0	10727	1.8	1.6	0.5	-4.3
CCOc1cc(CNCCc2ccccc2F)ccc1OC	10.2	5.8	83.3*	3522	13.1	-0.4	-4.9	-3.5
Cc1c(Br)cnn1C(C)C(=O)N1CCN(c2ccccc2F)CC1 (centres undefined)	-0.4	-9.2	5.7	4219	-0.7	/	/	/
O=C(Nc1ccccc1C(=O)O)c1cc(S(=O)(=O)Nc2ccccc2)ccc1Cl	2.9	-2.8	?	4097	-5.8	-0.3	-4.6	1.1
CC1CCN(C(=O)CSC2=NS(=O)(=O)c3cc(F)ccc3N2)CC1	-2.4	0.5	-0.5	4605	-2.0	/	/	/
O=[N+]([O-])c1cccc(-c2cn3nc(-c4ccccc4)c(-c4ccccc4)nc3n2)c1	67.4*	-1.0	47.6*	4123	33.3*	39.6*	10.5	24.4
COc1ccc(C2=NOC(C(=O)NCc3ccccn3)C2)cc1 (centres undefined)	2.9	6.1	72.2*	3906	4.6	-0.6	-4.0	-1.7
Cc1c(NC(=O)c2cccc(NC(=O)Cc3ccc(F)cc3)c2)c(=O)n(-c2ccccc2)n1C	-2.2	3.5	2.2	?	43.7*	-2.2	-10.3	-2.9
CN(C)c1cccc(C(=O)NCCCn2ccc3ccccc32)c1	-2.1	-31.0	0.2	5879	1.5	1.2	-1.2	0.9
COC(CNC(=O)c1ccc2nc(-c3cccs3)c(-c3cccs3)nc2c1)OC	44.5*	4.2	26.2	8849	25.0	20.8	1.9	8.2
COc1cc(NC(=O)c2c(OC)cccc2OC)ccc1NC(=O)c1cc2ccccc2o1	-2.4	-1.1	-38.8	3480	32.0*	0.9	-1.4	-0.2
Cc1cc(-c2nnc(SCC(=O)Nc3ccccc3)n2C)no1	?	-5.2	?	4305	31.8*	0.6	0.5	7.5
Cc1cc2c(sc3c(C)ccc(C)c32)c(C)n1	-2.4	9.9	?	3844	28.7	-0.7	-1.9	-3.1
COc1ccc(-c2ncc3ccccn23)cc1	8.8	8.2	1.2	4513	12.9	1.5	1.3	5.8
Cc1cc2cc(CNC(=O)C(C)Oc3ccccc3)ccc2n1C (centres undefined)	90.0*	-0.8	-56.9	2556	-10.2	3.8	-4.3	2.2
Nc1c(C(=O)Nc2nccs2)sc2nc(-c3cccs3)cc(C(F)(F)F)c12	9.0	114.8*	82.0*	5256	5.7	9.6	10.0	3.5
COc1ccccc1C(=O)NCCn1ccc2ccccc21	95.9*	0.4	35.6*	9297	58.6*	2.5	2.2	-0.7
CC(=O)Nc1ccc(C(=O)OCC(=O)N(c2ccccc2)C2CCCCC2)cc1	-0.1	3.0	-2.3	3703	1.8	/	/	/
SMILES	BoNT A protease	MazF activator	BoNT F protease	Autofluor counter	Anthrax LF prot	BoNT-A LC CP1	BoNT-F LC CP1	Anthrax LF CP1
Fc1ccc(-c2ncc3ccccn23)cc1	35.6*	-1.9	-0.9	4490	14.7	1.6	0.1	-0.5
CCOc1cc2nc3c4ccccc4n(C)c3nc2cc1OCC	48.5*	-9.2	7.9	2580	19.6	7.5	-0.1	3.1
CCC1COCCS(=O)(=O)N1Cc1ccccc1C (centres undefined)	-0.6	10.2	-5.1	3922	-12.4	/	/	/
COc1cc(-c2ncc3ccccn23)cc(OC)c1OC	0.2	10.3	-2.7	3354	1.7	0.7	-14.4	-7.5
Cc1cc(NC(=O)C(C)Sc2nc(-c3ccccc3)cc(=O)[nH]2)no1 (centres undefined)	-1.9	-15.0	-7.9	3704	-14.2	/	/	/
c1ccc(-c2cn3nc(-c4ccccc4)c(-c4ccccc4)nc3n2)cc1	75.8*	-85.7	23.7	5284	45.9*	61.9*	11.3	28.3
Cc1cc2cc(CNC(=O)Nc3ccccc3)ccc2[nH]1	54.8*	3.4	-117.0	3218	-84.2	6.3	-45.8	-7.6
O=C(Nc1ccc(Nc2ccncc2)cc1)c1ccc([N+](=O)[O-])cc1	0.7	-12.3	-7.7	3510	35.8*	-1.3	-9.8	-2.1
O=C(NCCC1=CCCCC1)c1ccc(Cl)c(S(=O)(=O)N2CCCCC2)c1	0.7	-14.6	-4.4	4548	-5.0	/	/	/
CC(=O)Oc1ccc(C(=O)Nc2cccc(C(=O)c3ccc(C)c(C)c3)c2)cc1	0.1	4.9	1.3	3630	-2.2	/	/	/
CC(=O)CSc1nnc(-c2ccc(S(=O)(=O)N3CCCC3)cc2)n1C	1.0	5.0	-9.8	3870	31.0*	1.0	0.8	1.9
CC(C)NC(=O)[C@H]1N2C(=O)c3ccccc3C2SC1(C)C (some centres undefined)	3.9	7.1	35.6*	3866	4.3	0.0	-2.9	-2.7
C#CCN1C(=O)C2(C(C#N)=C(N)OC(C)=C2C(=O)OCc2ccccc2)c2ccccc21 (centres undefined)	1.8	7.1	6.7	?	-1.1	/	/	/
Cc1cc(C(=O)Nc2ccccc2)c2ccccc2n1	-0.6	1.6	8.9	3543	22.3	/	/	/
O=C(NCc1ccccn1)[C@@H]1CCCN1C(=O)[C@@H]1CCCN1C(=O)c1ccc(Cl)cc1	-0.5	/	-9.5	4441	-9.2	/	/	/
Cc1ccc2c(CC(=O)N(C)c3c(N)n(Cc4ccccc4)c(=O)[nH]c3=O)coc2c1	1.3	0.6	3.7	5518	-3.0	/	/	/
Cc1ccc(NC(=O)c2ccc(OC(=O)c3ccco3)cc2)cc1	-1.0	5.7	4.7	6605	-4.4	/	/	/
O=C(Nc1ccc(Oc2cccnc2)cc1)c1ccc([N+](=O)[O-])cc1	-0.2	-10.2	-1.8	2603	-1.5	/	/	/

Screening results (PubChem BioAssay)
